This experiment addresses T1, GST-Nv-NF-kB (Ser allele) (Nematostella vectensis, UniProt A7UNT2 2-411).
T1 sequence: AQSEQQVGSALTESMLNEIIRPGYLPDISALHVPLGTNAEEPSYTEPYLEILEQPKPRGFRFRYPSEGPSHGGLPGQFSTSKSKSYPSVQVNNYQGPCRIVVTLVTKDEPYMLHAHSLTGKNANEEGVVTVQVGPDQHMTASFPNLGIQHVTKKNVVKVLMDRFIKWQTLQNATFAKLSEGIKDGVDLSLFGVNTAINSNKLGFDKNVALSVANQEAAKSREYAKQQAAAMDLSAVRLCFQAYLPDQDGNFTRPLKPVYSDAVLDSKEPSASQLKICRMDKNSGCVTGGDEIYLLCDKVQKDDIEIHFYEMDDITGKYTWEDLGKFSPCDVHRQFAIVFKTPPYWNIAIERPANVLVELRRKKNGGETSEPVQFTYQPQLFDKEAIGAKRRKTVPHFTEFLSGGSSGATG
In words: protein-binding microarray (PBM); PBM: ~300 nM protein, 6 mM HEPES pH 7.8, 80 mM KCl, 0.5 mM EDTA, 0.5 mM EGTA, 6% glycerol, 35 ng/ul poly-dIdC, 1% milk, 1 h, room temperature; Ap Aiptasia and Nv Nematostella (sea anemones) / Co Capsaspora / Aq Amphimedon (sponge) / Dm Drosophila / Hu human; RHD is the Rel homology domain; high values mean tight binding. Conditions: dsDNA, one strand shown.
The sequence “CCGATTAACATCACCGAATTTCCTGATGTTAATCGGGTCTTGATTCGCTTGACGCTGCTG” displayed a binding signal of 1.32 z-score.
“CCGATTAACATCAAGGGATTCCCTGATGTTAATCGGGTCTTGATTCGCTTGACGCTGCTG” yielded a binding signal of 4.98 z-score.
“CCGATTAACATCAAAATTCCACCTGATGTTAATCGGGTCTTGATTCGCTTGACGCTGCTG” displayed a binding signal of 3.38 z-score.
“CCGATTAACATCAGGGAATCTCATGATGTTAATCGGGTCTTGATTCGCTTGACGCTGCTG” came in with a binding signal of 3.31 z-score.
For “CCGATTAACATCAAGAATTCCCATGATGTTAATCGGGTCTTGATTCGCTTGACGCTGCTG”, the binding signal came to 5.01 z-score.
“CCGATTAACATCAGAATTACCCATGATGTTAATCGGGTCTTGATTCGCTTGACGCTGCTG”: the binding signal was determined as 3.26 z-score.
In turn, “CCGATTAACATCAGGAGTTACCCTGATGTTAATCGGGTCTTGATTCGCTTGACGCTGCTG” had a binding signal of 1.4 z-score.
Turning to “CCGATTAACATCAGGGGAACACATGATGTTAATCGGGTCTTGATTCGCTTGACGCTGCTG”, the binding signal is 5.55 z-score.
On to “CCGATTAACATCAATTTGGGAAATGATGTTAATCGGGTCTTGATTCGCTTGACGCTGCTG”, for which the binding signal is 2.36 z-score.
“CCGATTAACATCAAGGATTCCCGTGATGTTAATCGGGTCTTGATTCGCTTGACGCTGCTG” displayed a binding signal of 2.82 z-score.
The sequence “CCGATTAACATCAGGGACGGAAATGATGTTAATCGGGTCTTGATTCGCTTGACGCTGCTG” returned a binding signal of 2.34 z-score.
“CCGATTAACATCAAACACCCCCCTGATGTTAATCGGGTCTTGATTCGCTTGACGCTGCTG” gave a binding signal of 4.8 z-score.
The sequence “CCGATTAACATCAGGACTTCCCATGATGTTAATCGGGTCTTGATTCGCTTGACGCTGCTG” yielded a binding signal of 1.03 z-score.
The figure for “CCGATTAACATCACGGACTCCCCTGATGTTAATCGGGTCTTGATTCGCTTGACGCTGCTG” is 4.46 z-score.

The record behind these values is article PMC5700166.
